Laboratory results: PubChem BioAssay
Activity calls are given as the source filed them.

experiment: S. pombe growth modifiers, basal conditions – strain 972, OD600, 24 h, no modulator, primary screen (AID 1090);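 note: basal condition with compound alone and no growth modifier present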; settings: S. pombe 972 growth, higher = more signal, called active from +8 up or from −8 down
Note: test concentration not given here.

z-score, inactive:
O=C1O[C@@H](c2ccccc2)[C@@H](c2ccccc2)N2[C@@H](c3ccc(OCCO)cc3)[C@]3(C(=O)Nc4ccc(C#CC5=CCCCC5)cc43)[C@@H](C(=O)NC[C@H](O)c3ccccc3)[C@H]12 2.17, CC1CC/C=C\[C@H]2OC34C=CCN(c5ccc6ccccc6c5)C(=O)[C@H]3N(CCCO)C(=O)[C@@H]4C2C(=O)O1 (some centres undefined) 0.398, CC(C)C(O)C1C=CC2C(=O)N(c3ccccc3)C(=O)C2N1Nc1ccccc1 (centres undefined) -2.24, CC(C)C(CO)N1C(=O)[C@@H]2[C@H]3C(=O)OCC=C[C@H]3OC23C=CCN(c2ccc(Cl)cc2)C(=O)[C@@H]13 (some centres undefined) 0.123, CCOC(=O)C[C@H]1[C@H](OC(=O)Cc2ccc3c(c2)OCO3)[C@@H](NC(=O)c2ccc3ccccc3n2)c2cc(OCCCO)ccc2N1C(=O)c1ccc2ccccc2n1 -1.99, CCCC=C(CCC)[C@@H](NC(=O)C(C)(C)C)c1ccc(C(=O)OC)cc1 1.51, COC(=O)[C@@]1(Cc2ccccc2)[C@H]2c3cc(C(=O)N4CCCC4)n(CCc4ccccn4)c3C[C@H]2CN1C(=O)c1ccccc1 0.741, CC(C)c1ccc(NN2C(C(O)c3ccc(C#N)cc3)C=CC3C(=O)N(c4ccccc4)C(=O)C32)cc1 (centres undefined) 0.608, COc1ccc([Si](C)(C)[C@H]2[C@H](CC(=O)N3Cc4ccccc4C[C@H]3CO)O[C@@]3(C(=O)N(Cc4ccc(N5CCOC5=O)cc4)c4ccccc43)[C@@H]2C)cc1 -0.053

experiment: budding yeast growth modifiers under rapamycin – strain BY4716, OD600, 96 h, primary screen (AID 1091); settings: S. cerevisiae BY4716 + rapamycin, higher = more signal, called active from +8 up or from −8 down

z-score, inactive:
COCC(=C=CC[C@H](O)c1ccc(OCCO)cc1)CCO -0.274, CCOC(=O)C[C@H]1[C@H](OC(=O)Cc2ccc3c(c2)OCO3)[C@@H](NC(=O)c2ccc3ccccc3n2)c2cc(OCCCO)ccc2N1C(=O)c1ccccc1 0.336, COc1ccc([Si](C)(C)[C@@H]2[C@@H](CC(=O)N3CCC[C@H]3CO)O[C@]3(C(=O)N(Cc4cccc(N5C(=O)COc6ccccc65)c4)c4ccccc43)[C@H]2C)cc1 -0.278, COc1ccc(CCNC(=O)[C@@H]2c3ccccc3C(=O)N(C3CCCCC3)[C@H]2c2ccc(CO)cc2)cc1 0.584, NCCCCCNC(=O)[C@@H]1C[C@@H]2C(=O)N[C@@H](CCCCN)C(=O)N2[C@@H]1c1ccc(O)cc1 3.76, NC(=O)[C@H]1[C@@H]2C(=O)O[C@@H](c3ccccc3)[C@@H](c3ccccc3)N2[C@@H](c2ccc(OCCO)cc2)[C@]12C(=O)Nc1ccc(C#CCCO)cc12 3.63, CCCCC(O)C1C=CC2C(=O)N(C)C(=O)C2N1N(c1ccccc1)c1ccccc1 (centres undefined) 0.251, CCCC[C@@H](O)C1=C(COC)C[C@H]2C(=O)N(C)C(=O)[C@H]2[C@H]1CO -1.21, C=C(COC)/C(=C/C[C@H](OC(=O)c1ccncc1)c1ccccc1OCCO)c1cc(C(=O)OC)ccc1OC -0.498, COC(=O)C1(CC(C)C)C=C2C(=C(c3ccccc3)C(=O)C2C)CN1 (centres undefined) 1.71, CCOc1cc(C(O)C2C=CC3C(=O)NC(=O)C3N2Nc2ccc(Cl)cc2Cl)ccc1O (centres undefined) 0.339, Cc1ccc(S[C@]2(C(=O)NC(C)C)CC(=O)N(Cc3cc(C(F)(F)F)cc(C(F)(F)F)c3)[C@@H]2c2ccc(CO)cc2)cc1 -0.864, CCCCCCCCCC(O)C1C=CC2C(=O)N(c3ccccc3)C(=O)C2N1Nc1cc(OC)c(OC)c(OC)c1 (centres undefined) -0.236, COc1cc(C(O)C2C=CC3C(=O)N(C)C(=O)C3N2Nc2ccccc2)cc(OC)c1OC (centres undefined) -0.299, CCOC(=O)C1=C[C@@H](C(C)C)N(S(=O)(=O)c2ccc(C)cc2)[C@H]1c1ccc(C(F)(F)F)cc1 2.08, CC(C)C(CO)N1C(=O)[C@@H]2C3C(=O)OCCC/C=C\[C@H]3OC23C=CCN(c2ccc4ccccc4c2)C(=O)[C@@H]13 (some centres undefined) -0.0641, CCCCN1CC=CC23O[C@@H]4/C=C\CCCOC(=O)C4[C@H]2C(=O)N(CCO)[C@@H]3C1=O (some centres undefined) -0.0859, CC(C)C(CO)N1C(=O)[C@@H]2C3C(=O)OCCC/C=C\[C@H]3OC23C=CCN(Cn2nnc4ccccc42)C(=O)[C@@H]13 (some centres undefined) 0.0668, C=CC[C@@]1(C(=O)NCCCOC)N=C(c2ccc(OCCCO)cc2)O[C@@H]1c1ccccc1N=[N+]=[N-] -0.441, C=CCNC(=O)[C@@H]1[C@H]2C(=O)O[C@H](c3ccccc3)[C@H](c3ccccc3)N2[C@H](c2ccccc2OCCO)[C@@]12C(=O)N(C(=O)OCCOC)c1ccc(C#CC3(O)CCCCCC3)cc12 5.23, COCCOC(=O)N1C(=O)[C@@]2(c3cc(C#CCC(C(=O)OC)C(=O)OC)ccc31)[C@H](c1ccc(OCCO)cc1)N1[C@H](c3ccccc3)[C@H](c3ccccc3)OC(=O)[C@H]1[C@@H]2C(=O)N1CCc2cc(OC)c(OC)cc2C1 5.2, C=CCN1C(=O)[C@]2(CCC(=O)OC(C)(C)C)N=C(c3ccc(OCCCO)cc3)O[C@@H]2c2ccccc21 3.46, C#CCN(Cc1ccccc1Br)[C@H](/C=C/c1ccccc1)[C@@H](O)Cc1ccccc1 1.38, O=C1N(CCS(=O)(=O)c2ccccc2)c2ccccc2[C@H]2OC(c3ccc(OCCCO)cc3)=N[C@@]12Cc1ccccc1 5.03, COCCOC(=O)N1C(=O)[C@@]2(c3cc(C#CC4(O)CCCCCC4)ccc31)[C@H](c1ccc(O)cc1)N1[C@H](c3ccccc3)[C@H](c3ccccc3)OC(=O)[C@H]1[C@@H]2C(=O)N1CCN(c2ncccn2)CC1 1.07, CO[C@H]1O[C@H](CO)[C@@H](OC(=O)Nc2ccccc2)[C@H](OC(=O)c2cc3ccccc3[nH]2)[C@H]1OC(=O)c1cc2ccccc2[nH]1 0.216, O=C1O[C@@H](c2ccccc2)[C@@H](c2ccccc2)N2[C@@H](c3ccc(OCCO)cc3)[C@]3(C(=O)Nc4ccc(C#CC5=CCCCC5)cc43)[C@@H](C(=O)NC[C@H](O)c3ccccc3)[C@H]12 4.09, CC1CC/C=C\[C@H]2OC34C=CCN(c5ccc6ccccc6c5)C(=O)[C@H]3N(CCCO)C(=O)[C@@H]4C2C(=O)O1 (some centres undefined) 0.799, CC(C)C(O)C1C=CC2C(=O)N(c3ccccc3)C(=O)C2N1Nc1ccccc1 (centres undefined) 0.108, CC(C)C(CO)N1C(=O)[C@@H]2[C@H]3C(=O)OCC=C[C@H]3OC23C=CCN(c2ccc(Cl)cc2)C(=O)[C@@H]13 (some centres undefined) 1.25, CCOC(=O)C[C@H]1[C@H](OC(=O)Cc2ccc3c(c2)OCO3)[C@@H](NC(=O)c2ccc3ccccc3n2)c2cc(OCCCO)ccc2N1C(=O)c1ccc2ccccc2n1 -0.727, CCCC=C(CCC)[C@@H](NC(=O)C(C)(C)C)c1ccc(C(=O)OC)cc1 1.68, COC(=O)[C@@]1(Cc2ccccc2)[C@H]2c3cc(C(=O)N4CCCC4)n(CCc4ccccn4)c3C[C@H]2CN1C(=O)c1ccccc1 0.0746, CC(C)c1ccc(NN2C(C(O)c3ccc(C#N)cc3)C=CC3C(=O)N(c4ccccc4)C(=O)C32)cc1 (centres undefined) 0.44, COc1ccc([Si](C)(C)[C@H]2[C@H](CC(=O)N3Cc4ccccc4C[C@H]3CO)O[C@@]3(C(=O)N(Cc4ccc(N5CCOC5=O)cc4)c4ccccc43)[C@@H]2C)cc1 2.17
